Out of some 69,000 compounds screened, about 1,000 (1.4%) showed an effect of 50% or more. This is one part of a sample in which strong results are shown more often than they occur.
Test system: Leishmania donovani
Assay: Leishmania intramacrophage assay
Assay type: functional, organism-based
Set-up: scale not given: in the data most compounds retested in dose-response had high values

`Cc1c[nH]c(C2CCCN(Cc3ccccc3C(=O)O)C2)n1.O=CO` (stereo not drawn) was tested. Which “Percent Effect” value (30.3 µM, […]) did it give?
The value was -7.994%.

For `CC(=O)N1CCCN(C(=O)NCCNc2cnccn2)CC1`, which “Percent Effect” value (30 µM) is on record?
The value was 10.17%.

How did the “Percent Effect” value (30.3 µM, […]) turn out when `CN(C)c1nccc(N2CCO[C@H]3CN(Cc4nccn4C)C[C@H]32)n1.O=C(O)C(F)(F)F` was run?
The value was 22.89%.

`CCc1ccc(CN2C[C@@H]3OCCN(c4ccnc(N(C)C)n4)[C@@H]3C2)o1.O=C(O)C(F)(F)F` was tested. Which “Percent Effect” value (30 µM, 30.03 µM) did it give?
The value was 55.16%.

For `Cc1cccc(CN2C[C@@H]3OCCN(c4ccnc(N(C)C)n4)[C@@H]3C2)c1.O=C(O)C(F)(F)F`, which “Percent Effect” value (30.3 µM, […]) is on record?
Its value is -2.723%.

With `CCc1cc(CNC(=O)C2CCCN(C(=O)NCC(C)C)C2)[nH]n1` (stereo not drawn) as the compound, how does the “Percent Effect” value (30.3 µM, […]) read?
The value was -11.81%.

For `Cn1nc2c(cc1=O)CN(Cc1coc(-c3ccccc3)n1)CC2`, which “Percent Effect” value (30.3 µM, […]) is on record?
Its value is 18.82%.

For `CCn1nc2c(cc1=O)CN(Cc1coc(-c3ccccc3)n1)CC2`, which “Percent Effect” value (30.3 µM, […]) is on record?
Its value is 51.53%.

With `Cc1ccc(-c2nc(CN3CCc4nn(C)c(=O)cc4C3)co2)cc1` as the compound, how does the “Percent Effect” value (30 µM, 30.03 µM) read?
Its value is 21.01%.

`Nc1cc2c(nn1)CCN(C(=O)CC1CCCCC1)C2` was tested. Which “Percent Effect” value (30 µM) did it give?
Its value is 25.14%.

How did the “Percent Effect” value (30.3 µM, […]) turn out when `CCOC(=O)C1(Cc2cccc(OC)c2)CCCN(Cc2ncc[nH]2)C1` (stereo not drawn) was run?
Its value is -0.9604%.

With `CCOC(=O)C1(CCOC)CCCN(Cc2nccn2CC)C1` (stereo not drawn) as the compound, how does the “Percent Effect” value (30.3 µM, […]) read?
The value was -5.772%.

How did the “Percent Effect” value (30.3 µM, […]) turn out when `CCOC(=O)C1(Cc2ccccc2)CCCN(Cc2nccn2CC)C1` (stereo not drawn) was run?
Its value is 51.2%.

With `CN(C)C(=O)CNC(=O)c1ccc(Cl)cc1F` as the compound, how does the “Percent Effect” value (30 µM, 30.03 µM) read?
The value was -10.55%.

How did the “Percent Effect” value (30 µM, 30.03 µM) turn out when `Br.Cc1ccc(N(CC(=O)c2ccc(Br)cc2)C2=NCCCCC2)cc1` was run?
Its value is 57.51%.

How did the “Percent Effect” value (30 µM, 30.03 µM) turn out when `Br.O=C(CN(C1=NCCCC1)c1ccccc1)c1ccccc1` was run?
The value was -5.499%.

`COc1ccc(CN(Cc2c[nH]cn2)CC2CCCO2)c(OC)c1.O=C(O)CC(O)(CC(=O)O)C(=O)O` (stereo not drawn) was tested. Which “Percent Effect” value (30.3 µM, […]) did it give?
Its value is 20.29%.

For `Cc1noc(C)c1CN1CCc2ncnc(-c3cccnc3)c2CC1.O=C(O)C(F)(F)F.O=C(O)C(F)(F)F`, which “Percent Effect” value (30.3 µM, […]) is on record?
The value was 26.97%.

Which “Percent Effect” value (30.3 µM, […]) does the source give for `Cc1cc2c(N3CCC(N(C)CCc4cnn(C)c4)CC3)ncnc2s1` here?
Its value is 2.228%.

With `Cc1sc2ncnc(N3CCC(N(C)Cc4cnn(C)c4)CC3)c2c1C` as the compound, how does the “Percent Effect” value (30.3 µM, […]) read?
The value was 50.06%.

With `Cc1cc2c(N3CCC(N(C)Cc4cnn(C)c4)CC3)ncnc2s1` as the compound, how does the “Percent Effect” value (30.3 µM, […]) read?
Its value is 31.66%.

How did the “Percent Effect” value (30.3 µM, […]) turn out when `Cc1oc(C)c(C(=O)Nc2ccccn2)c1C` was run?
The value was 0.1995%.

For `Cc1cc(N2CCc3c(ncn3C)C2)n2nc(C(F)(F)F)nc2n1`, which “Percent Effect” value (30.3 µM, […]) is on record?
The value was 17.99%.

With `CC1(c2ccccc2)CCCN(Cc2cncn2C2CCCC2)C1` (stereo not drawn) as the compound, how does the “Percent Effect” value (30.3 µM, […]) read?
The value was 95.34%.

For `CC1(c2ccccc2)CCCN(Cc2cncn2C2CC2)C1` (stereo not drawn), which “Percent Effect” value (30.3 µM, […]) is on record?
The value was 33.62%.

For `COCCn1cncc1CN1CCCC(C)(c2ccccc2)C1` (stereo not drawn), which “Percent Effect” value (30.3 µM, […]) is on record?
The value was -2.364%.

How did the “Percent Effect” value (30.3 µM, […]) turn out when `Cc1ccc(C2(CN(C)Cc3c(C)nn(C)c3C)CCNCC2)nc1` was run?
The value was 37.1%.

How did the “Percent Effect” value (30.3 µM, […]) turn out when `Cc1ccc(C2(CN(C)Cc3snnc3C)CCNCC2)nc1` was run?
Its value is 37.33%.

`Cc1ccc(C2(CN(C)Cc3sccc3C)CCNCC2)nc1` was tested. Which “Percent Effect” value (30.3 µM, […]) did it give?
Its value is 56.47%.

`Cc1cccc(-c2noc(CN3CCCC(Cn4cncn4)C3)n2)c1` (stereo not drawn) was tested. Which “Percent Effect” value (30 µM, 30.03 µM) did it give?
The value was 23.08%.

For `CC(C)c1cncnc1N1CC[C@H](N2CCOCC2)[C@H](CCCO)C1`, which “Percent Effect” value (30.3 µM, […]) is on record?
Its value is 26.26%.

How did the “Percent Effect” value (30.3 µM, […]) turn out when `CCCC(=O)Nc1cc2c(cc1OC)NC(=O)CC2c1ccc(CC)o1` (stereo not drawn) was run?
The value was 77.7%.

How did the “Percent Effect” value (30.3 µM, […]) turn out when `CCc1ccc(C2CC(=O)Nc3cc(NS(C)(=O)=O)ccc32)o1` (stereo not drawn) was run?
The value was 14.16%.

For `CCc1ccc(C2CC(=O)Nc3cc(OC)c(NS(C)(=O)=O)cc32)o1` (stereo not drawn), which “Percent Effect” value (30.3 µM, […]) is on record?
Its value is -14.18%.

`Cc1cc(CN2CCN(Cc3cc(C#N)ccc3F)CC2)no1` was tested. Which “Percent Effect” value (30.3 µM, […]) did it give?
The value was 28.56%.

How did the “Percent Effect” value (30.3 µM, […]) turn out when `Cc1ccnc(OC[C@@]23CCO[C@@H]2CCN(c2ncc(F)cn2)C3)n1.O=C(O)C(F)(F)F` was run?
Its value is 22.41%.

How did the “Percent Effect” value (30.3 µM, […]) turn out when `CC(CN1CCCC1=O)NC(=O)c1cc(Cl)c2c(c1)OCO2` (stereo not drawn) was run?
The value was -42.28%.

How did the “Percent Effect” value (30.3 µM, […]) turn out when `O=C(N[C@@H]1CCNC[C@H]1O)c1ccc(F)c(F)c1` was run?
The value was -28.62%.

For `O=C(N[C@@H]1CCNC[C@H]1O)c1ccc(-c2ccc(F)cc2)cc1`, which “Percent Effect” value (30.3 µM, […]) is on record?
The value was 72.82%.

How did the “Percent Effect” value (30 µM, 30.03 µM) turn out when `O=C(N[C@@H]1CCNC[C@H]1O)c1ccc(F)c(Cl)c1` was run?
The value was 13.21%.

How did the “Percent Effect” value (30 µM) turn out when `Cc1nc(CN2CCOC(Cn3cccn3)C2)nc2ccccc12` (stereo not drawn) was run?
The value was 18.44%.

How did the “Percent Effect” value (30.3 µM, […]) turn out when `Cc1nn(C)c2nc(N3CCN(Cc4nccn4C)CC3)sc12` was run?
The value was 15.9%.

Which “Percent Effect” value (30.3 µM, […]) does the source give for `Cc1nc(N)sc1C(=O)N1CCC(C(O)Cc2ccccc2)CC1` (stereo not drawn) here?
Its value is 8.209%.

How did the “Percent Effect” value (30.3 µM, […]) turn out when `Cc1nn(C)c2nc(N3CCC(C(O)c4ccccn4)CC3)sc12` (stereo not drawn) was run?
Its value is 50.06%.

With `Cc1nn(C)c2nc(N3CCC(C(O)c4nccn4C)CC3)sc12` (stereo not drawn) as the compound, how does the “Percent Effect” value (30.3 µM, […]) read?
Its value is -0.9674%.

For `Cc1ccc(N2CCC(C(O)Cc3ccccc3)CC2)nn1` (stereo not drawn), which “Percent Effect” value (30.3 µM, […]) is on record?
Its value is 17.05%.

For `Cc1nn(C)c2nc(N3CCC(C(O)Cc4ccccc4)CC3)sc12` (stereo not drawn), which “Percent Effect” value (30.3 µM, […]) is on record?
Its value is 58.21%.

With `CN(C)C[C@@H]1CN(C(=O)Cc2ccc3ccccc3c2)C[C@@H]1CO` as the compound, how does the “Percent Effect” value (30.3 µM, […]) read?
Its value is -3.237%.

Which “Percent Effect” value (30.3 µM, […]) does the source give for `CC(C)N1CC2(CCC1=O)CCN(C(=O)c1cc(F)ccc1Cl)CC2` here?
Its value is 18%.

For `COc1ccc(CCNC(=O)CN2CCOCS2(=O)=O)cc1`, which “Percent Effect” value (30.3 µM, […]) is on record?
Its value is 0.9024%.

Which “Percent Effect” value (30.3 µM, […]) does the source give for `CCc1noc(C2CCCCN2C(=O)c2ccccc2)n1` (stereo not drawn) here?
Its value is -11.89%.

Which “Percent Effect” value (30.3 µM, […]) does the source give for `CCc1noc(C2CCCCN2C(=O)c2ccc3c(c2)OCO3)n1` (stereo not drawn) here?
Its value is 61.74%.

How did the “Percent Effect” value (30.3 µM, […]) turn out when `CCc1noc(C2CCCCN2C(=O)c2cccnc2)n1` (stereo not drawn) was run?
Its value is -10.93%.

For `O=C1C(CS(=O)(=O)Nc2ccc(Br)cc2)=NC(=O)n2cccc21`, which “Percent Effect” value (30.3 µM, […]) is on record?
The value was -27.67%.

How did the “Percent Effect” value (30.3 µM, […]) turn out when `CCc1noc(CN(CC)C(=O)c2ccc3ncsc3c2)n1` was run?
Its value is -21.19%.

How did the “Percent Effect” value (30.3 µM, […]) turn out when `CN(Cc1n[nH]c(=O)n1CCc1ccccc1F)S(C)(=O)=O` was run?
Its value is 22.43%.

How did the “Percent Effect” value (30.3 µM, […]) turn out when `COc1cccc2c1OCC(C(=O)N1CCN(CCS(C)(=O)=O)CC1)C2` (stereo not drawn) was run?
The value was 2.664%.

Which “Percent Effect” value (30.3 µM, […]) does the source give for `Fc1ccc(CN2CCCC3(CCN(Cc4ncc[nH]4)C3)C2)cc1F` (stereo not drawn) here?
The value was 24.4%.

Which “Percent Effect” value (30.3 µM, […]) does the source give for `Cc1c[nH]c(CN2CCC3(CCCN(Cc4ccc(F)c(F)c4)C3)C2)n1` (stereo not drawn) here?
Its value is 53.74%.

`Cc1ccc(CN2CCC3(CCCN(Cc4ccc(F)c(F)c4)C3)C2)o1` (stereo not drawn) was tested. Which “Percent Effect” value (30.3 µM, […]) did it give?
Its value is -12.81%.

`Cc1cc(C)n(C2CCN(S(C)(=O)=O)CC2)n1` was tested. Which “Percent Effect” value (30.3 µM, […]) did it give?
The value was -8.348%.

`O=C(Nc1cc(Cl)ccc1Cl)NC1CCN(C2CCOC2)CC1` (stereo not drawn) was tested. Which “Percent Effect” value (30.3 µM, […]) did it give?
The value was -19.47%.

For `O=C(NCCn1ccnc1)N1CCCN(Cc2cccs2)CC1`, which “Percent Effect” value (30 µM) is on record?
Its value is 32.04%.

From ChEMBL document CHEMBL3988442, “University of Dundee, Small-Polar-MMV Screening Library” (2021)
